According to PubChem BioAssay AID686964 (The Scripps Research Institute Molecular Screening Center, 2013):
Among all 370,000 compounds or so, about 1,100 (0.3%) were called active. This excerpt belongs to a sample that is enriched for actives. A number with no mark means an inactive call. Rule as the data show it: active = inhibition above about 13%; inactive = the rest.

biological target: Methyl-CpG-binding domain protein 2 (Homo sapiens) (UniProt Q9UBB5); test: inhibitors of MBD2 binding to methylated DNA, primary screen, biochemical, TR-FRET, DNA-binding domain, human (AID 686964); conditions: MBD2 binding to methylated oligonucleotide, at 4.4 µM, hits give high values
Sequence (Q9UBB5 whole entry, looked up, the tested form may be a part): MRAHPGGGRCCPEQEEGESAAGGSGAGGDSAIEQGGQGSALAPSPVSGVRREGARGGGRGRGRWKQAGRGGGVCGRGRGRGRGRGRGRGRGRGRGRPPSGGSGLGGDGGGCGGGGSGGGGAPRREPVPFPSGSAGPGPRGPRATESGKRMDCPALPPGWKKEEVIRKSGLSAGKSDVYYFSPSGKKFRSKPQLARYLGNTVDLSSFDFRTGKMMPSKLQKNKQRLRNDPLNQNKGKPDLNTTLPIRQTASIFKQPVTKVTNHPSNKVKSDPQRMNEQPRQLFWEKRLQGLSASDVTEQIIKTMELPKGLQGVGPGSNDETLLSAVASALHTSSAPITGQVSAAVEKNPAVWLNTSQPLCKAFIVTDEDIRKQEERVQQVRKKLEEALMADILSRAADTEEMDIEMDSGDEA

Row | Structure (SMILES) | inhibition
1 | CC(=O)N1C[C@@H](CO)[C@@H](N(C)C(=O)C(C)(C)C)C[C@H]1c1ccccc1Br | 2.89%
2 | COc1ccc(CNC(=O)c2cc(C(=O)C3CC3)c[nH]2)cc1 | 1.85%
3 | Cc1ccccc1NC(=O)c1ccc(COc2ccc3c(C)cc(=O)oc3c2)cc1 | 5.18%
4 | O=C(NCCc1c[nH]c2ccccc12)OCc1cn(-c2c(F)cccc2F)nn1 | -6.28%
5 | CC(C)(C)NC(=O)COC(=O)c1cc(Cl)ccc1[N+](=O)[O-] | -1.21%
6 | CCOc1ccc(Oc2c(Cl)cnn(-c3ccc(C)cc3)c2=O)cc1 | 3.14%
7 | Fc1ccc2nc(COCc3nc4ccc(F)cc4[nH]3)[nH]c2c1 | -0.41%
8 | O=c1[nH]cnc2c1c(-c1ccccc1)cn2-c1ccc(F)cc1 | 4.57%
9 | Cc1nc(CNc2ncnc3ccc(-c4ccc5c(c4)OCO5)cc23)cs1 | -2.98%
10 | CSc1ccc(CNCCN2CCOCC2)cc1 | 2.47%
11 | O=C(CSc1nnc(COc2ccccc2)n1-c1ccc(Cl)cc1)Nc1ccc2c(c1)OCO2 | 3.27%
12 | COc1ccccc1C(=O)NCC(=O)OCC(=O)NNC(=O)c1ccc(Br)cc1 | -6.8%
13 | O=C(c1ccc(C(F)(F)F)cc1)N1CCC(=O)N([C@H](COCc2ccccc2)Cc2ccccc2)CC1 | 3%
14 | Cc1c(C=O)n(C)n(-c2ccccc2)c1=O | 14.6% (active)
15 | CCOC(=O)c1ccc(-n2c(CCC(=O)O)ccc2-c2ccccc2)cc1 | 14.6% (active)
16 | CCc1ccccc1NC(=O)CSc1nnc(-c2cccs2)o1 | 2.5%
17 | COc1ccnc(NC(=S)N2CCN(c3ncc(C(F)(F)F)cc3Cl)CC2)c1 | 6.09%
18 | Cc1ccc(NC(=O)Cc2cccc(F)c2)c(S(=O)(=O)N2CCOCC2)c1 | -5.33%
19 | Cc1cccc(N2CCN(Cc3c(C)n(C)n(-c4ccccc4)c3=O)CC2)c1C | 1.05%
20 | Cc1cc(C)c2nc(-c3ccco3)cc(C(=O)O)c2c1 | 13.2% (active)
21 | Cc1cc(C)c(S(=O)(=O)Nc2c(C)n(C)n(-c3ccccc3)c2=O)cc1[N+](=O)[O-] | -5.79%
22 | O=C(CCCCCN1C(=O)C2C3C=CC(C3)C2C1=O)Nc1ccccn1 (centres undefined) | -4.13%
23 | O=S(=O)(c1ccc(Br)cc1)n1ccc2ccccc21 | -0.04%
24 | CCOc1ccc(-n2c(SCC(=O)Nc3cc(C)c(NC(=O)c4ccccc4)cc3OC)nnc2-c2cccs2)cc1 | -6.74%
25 | CC(C)(C)C1C/C(=C/c2ccco2)C(=O)/C(=C/c2ccco2)C1 (centres undefined) | 72% (active)
26 | CC(CCN1CCC(C(O)(c2ccccc2)c2ccccc2)CC1)Oc1ccc([N+](=O)[O-])cc1Cl (centres undefined) | 1.05%
27 | Cc1cc(C)nc(NC(=S)N2CCN(c3ccc(C(F)(F)F)cn3)CC2)c1 | -0.18%

Row | Structure (SMILES) | inhibition
28 | O=C(c1c[nH]c2ccccc12)N1CCC(Oc2cccnc2)CC1 | -6.13%
29 | CNC(=O)Nc1cc(C(C)(C)C)no1 | 3.32%
30 | Oc1ccc(/C=C/c2c(F)cccc2F)c2cccnc12 | -0.79%
31 | CCN(C(=O)[C@@H](C1CC1)[C@@H](O)c1ccc2ccccc2c1)c1ccccc1 | 3.52%
32 | Cc1ccc(O)c(NC(=O)c2cc(-c3ccco3)on2)c1 | -2.88%
33 | CCOC(=O)[C@]12CCCC=C1N(CCCOC)C(=O)[C@@H]2CC(=O)N1CCOCC1 | -0.28%
34 | COc1ccc(OCCCC(=O)Nc2cccc(S(=O)(=O)N3CCCCCC3)c2)cc1 | -2.96%
35 | O=C(c1n[nH]c2c1CCC2)N1CCCC(Nc2cccc(F)c2)C1 (centres undefined) | 14.7% (active)
36 | COCCNC(=S)c1ccc(OC)cc1 | 0.26%
37 | CCOC(=O)c1c(NC(=O)CCCN2CCOCC2)sc2c1CC(C)(C)OC2 | 0.1%
38 | COc1ccccc1C(=O)NNC(=O)CCN1C(=O)/C(=C\c2ccccc2)SC1=S | 13.2% (active)
39 | CC(=O)c1ccccc1NC(=O)CC1(CC(=O)O)CCCCC1 | -1.55%
40 | COc1cc(NC(=O)C2CCCN(S(=O)(=O)c3ccc(C(C)(C)C)cc3)C2)cc(OC)c1 (centres undefined) | -0.54%
41 | CCCCOCCCNC(=O)C[C@H]1C[C@@]2(C(=O)OC)C(=C[C@H](C(C)(C)C)O[C@@H]2C)N(CCc2ccc(OC)c(OC)c2)C1=O | 2.62%
42 | COC(=O)c1ccc(CSc2nncn2N)cc1 | 48.3% (active)
43 | CCC12CN3CC(CC)(CN(C1)C31C(=O)N(C)c3ccc(C)cc31)C2=O (centres undefined) | -7.87%
44 | CCOc1ccc(S(=O)(=O)N2CCC(C(=O)NCc3ccccn3)CC2)cc1Cl | -0.81%
45 | O=C1CC(c2ccc3c(c2)OCO3)N=C2N(CC3CC3)C/C(=C/c3ccccc3)N12 (centres undefined) | -1.23%
46 | CCCCC(=O)N[C@@H]1CC[C@@]23CCCN2C(=O)CCC[C@H]3[C@H]1C | -0.72%
47 | COc1cccc(CNC(=O)CNS(=O)(=O)c2ccc3nc(C)sc3c2)c1OC | 3.15%
48 | O=C(CNS(=O)(=O)c1ccccc1F)N1CCN(c2ccccn2)CC1 | -1.19%
49 | Cc1ccc(CN2CCNC(=O)C2CC(=O)NCc2csc(C(C)C)n2)cc1 (centres undefined) | 0.13%
50 | Cc1ccc(S(=O)(=O)Cn2nnnc2CN2CCN(Cc3ccc4c(c3)OCO4)CC2)cc1 | 0.18%
51 | CC(C)c1nc(CNC(=O)CC2C(=O)NCCN2Cc2cccc(F)c2F)cs1 (centres undefined) | 24.3% (active)
52 | CCOC(=O)C1C(=O)OC2(CCCC2)C1C(=O)OCC (centres undefined) | 19.3% (active)
53 | CSc1ncccc1C(=O)N1CCCC(Nc2ccc(F)c(F)c2)C1 (centres undefined) | 2.81%
54 | CCOc1cc(N2CCOCC2)c(OCC)cc1NC(=O)c1cc(C)nc2ccccc12 | 13.2% (active)
